{"source": "PubChem BioAssay (NCI)", "note": "Compounds without any hit were thinned out: in the full panel of roughly 83,000, 20% have a hit.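 Negative percent growth values reflect cell death: -40 means 40% of the cells present at the start died, and -100 means all died.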 Values without a mark were called inactive. Calls of active or inactive are those of the source. Rule for the calls: active = growth percent below 10; inactive = the rest.", "data": [{"test_system": "HL-60(TB) leukemia", "assay": "NCI-60 one-dose screen, 48 h (100 = growth as untreated, 0 = no growth, -100 = all killed)", "conditions": "10 µM unless noted", "values": [{"smiles": "CN(C)c1ccc2nc3ccc(=N)cc-3sc2c1", "growth": "-28.5% (active)"}, {"smiles": "Cc1cc(O)c(C2=NN(c3ccc(S(N)(=O)=O)cc3)C(/C=C/c3ccccc3)C2)cc1Cl", "note": "(stereo not drawn)", "growth": "89.7%"}, {"smiles": "CCOC(=O)N1C2CCC(C2)N1C(=O)OCC", "growth": "92.4%"}]}]}
